# Compound activity: PubChem, National Center for Advancing Translational Sciences (NCATS)
# Six1-Eya2 inh: blocks human Six1 binding to Eya2 | Q15475+O00167 | AlphaScreen GST-Six1/His-Eya2 binding, biochemical; hits give low values | activity change, % (test concentration not listed) | 0.56% of 360,000 active | AID 651725; in the data active = activity change below about -65%; inconclusive = mostly about -30% to -63%
# Target sequence (O00167 whole entry, looked up): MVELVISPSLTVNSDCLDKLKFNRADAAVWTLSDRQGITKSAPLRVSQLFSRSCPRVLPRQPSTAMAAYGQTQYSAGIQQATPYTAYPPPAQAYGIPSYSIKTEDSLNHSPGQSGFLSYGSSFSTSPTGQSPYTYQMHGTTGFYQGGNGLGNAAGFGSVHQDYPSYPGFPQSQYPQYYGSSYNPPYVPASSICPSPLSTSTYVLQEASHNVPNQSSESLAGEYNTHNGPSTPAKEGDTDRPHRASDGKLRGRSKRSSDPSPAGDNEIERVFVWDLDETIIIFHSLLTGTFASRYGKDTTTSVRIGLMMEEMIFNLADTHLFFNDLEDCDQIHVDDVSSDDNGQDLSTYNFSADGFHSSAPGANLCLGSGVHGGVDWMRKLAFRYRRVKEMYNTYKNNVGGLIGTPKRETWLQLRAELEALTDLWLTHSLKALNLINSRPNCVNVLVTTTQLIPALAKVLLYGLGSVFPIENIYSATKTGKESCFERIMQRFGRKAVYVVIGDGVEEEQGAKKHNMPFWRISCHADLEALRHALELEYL
# Target sequence (Q15475 whole entry, looked up): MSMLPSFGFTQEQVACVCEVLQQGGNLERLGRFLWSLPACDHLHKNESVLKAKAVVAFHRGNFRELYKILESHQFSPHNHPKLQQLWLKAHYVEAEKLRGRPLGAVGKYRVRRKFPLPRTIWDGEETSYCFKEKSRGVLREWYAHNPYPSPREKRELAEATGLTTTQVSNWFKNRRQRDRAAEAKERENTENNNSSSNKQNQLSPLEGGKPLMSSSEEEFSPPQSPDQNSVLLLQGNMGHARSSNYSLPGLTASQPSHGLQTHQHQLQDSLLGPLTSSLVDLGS
#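 AlphaScreen luminescence read after one hour at 37 °C in darkness. Pin-transferred compounds met GST-Six1 and His-Eya2 protein (5X stock 250 nM/500 nM) plus glutathione donor and Ni-chelate acceptor beads (5X, 50 ug/mL).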
# IL-1B inflam inh: blocks inflammasome-driven IL-1 beta release. THP-1 LPS/ATP IL-1B secretion, AlphaLISA, 16 h; hits give low values. activity change, % at 57.5 µM. 4.7% of 360,000 active; in the data active = activity change below about -50%; inconclusive = mostly about -30% to -49%
#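 THP-1 cells pretreated 1 hr with compounds (up to 57.5 uM final), then stimulated with LPS (250 ng/mL final) plus ATP (1.25 mM final); secreted IL-1B measured by AlphaLISA after 16 hr, decreased signal indicating inhibition.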
# TDP1 cell noCPT: qHTS for Inhibitors of human tyrosyl-DNA phosphodiesterase 1 (TDP1): qHTS in cells in absence of CPT; DT40 Tdp1-/- hTDP1 cells, no CPT, ATP luminescence, 48 h; Potency, µM (top dose mostly 46.2 µM), for the others: top-dose activity change, negative = growth inhibition, usual class: inhibitors; 15% of 420,000 active; also: potency is read from the fitted curve at half-maximal effect; nearly all actives have a fitted effect of over 55% in size
#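 Chicken DT40 Tdp1-/- cells stably complemented with human TDP1 were seeded at 400 cells/well with DMSO in place of 20 nM camptothecin. After compound pinning, cells grew at least 48 hr at 37 °C; viability read by CellTiter-Glo luminescence.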
# TDP1 cell CPT: growth inhibition of DT40 Tdp1-/-;hTDP1 cells with camptothecin (screen for TDP1 inhibitors). chicken DT40 Tdp1-/-;hTDP1 cells + 20 nM CPT, ATP luminescence, 48 h. Potency, µM (top dose mostly 46.2 µM), without a hit: at the top dose activity change, negative = growth inhibition, actives largely listed as inhibitors. 12% of 420,000 active; also: potency is read from the fitted curve at half-maximal effect; nearly all actives have a fitted effect of over 55% in size
#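 Chicken DT40 Tdp1-/- cells complemented with human TDP1, 400 cells/well, exposed to compounds plus 20 nM camptothecin for at least 48 h at 37 C; viability read as ATP content by CellTiter-Glo luminescence.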
# TDP1 block: blocks human tyrosyl-DNA phosphodiesterase 1; Q9NUW8; recombinant TDP1, AlphaScreen DNA substrate cleavage; Potency, µM (top dose mostly 130 µM), for inactives: top-dose activity change, negative = inhibition, hits mostly inhibitors; 0.28% of 350,000 active; also: potency is read from the fitted curve at half-maximal effect; nearly all actives have a fitted effect of over 40% in size
#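 Compounds were preincubated with Tdp1 (1 nM final) for 15 min at room temperature before substrate (15 nM final) started a 5 min reaction; beads (10 ug/ml final) were then added for 10 min before AlphaScreen detection.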
# CtBP-E1A blk: inhibitors of CtBP/E1A interaction; AlphaScreen GST-E1A/His-CtBP binding, 1536-well; hits give low values; activity change, % (test concentration not listed); 0.49% of 340,000 active; AID 651724; in the data active = activity change below about -65%; inconclusive = mostly about -30% to -63%
#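 Homogeneous bead-based format: GST-tagged E1A captured on glutathione donor beads, His-tagged CtBP on nickel acceptor beads; compounds precede bead addition by 2 h at 37 °C.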
# The depositor's hits bear a star; ? = inconclusive; . = not tested or not shown; [ ] = another dose, or the depositor's remark. Most compounds without a hit are left out; they make up all but 18% or so of the library. Unless noted, calls follow the shape of the dose curve; as a rule, active = well fitted curve in the direction sought with a large enough effect; inconclusive = small, poorly fitted or top-dose-only effect, or another doubt; inactive = no such curve, though single readings can be large; an effect the other way counts as inactive or inconclusive. % is scaled to controls: 0 for no effect and ±100 for the full control effect.
SMILES,Six1-Eya2 inh,IL-1B inflam inh,TDP1 cell noCPT,TDP1 cell CPT,TDP1 block,CtBP-E1A blk
CC(C)c1cc(NC(=O)CCl)on1,9,-79*,9.2µM*,13µM*,4%,.
Cc1ccc(NC(=O)C(C)OC(=O)c2n[nH]c3ccccc23)cc1 (stereo not drawn),5,6,-8%,-8%,.,-20
COc1cccc(C(=O)Nc2cccc3c2ccc2cccn23)c1,-26,-30,23µM*,16µM*,2%,0
COC(=O)c1c(-c2cccs2)csc1NC(=O)c1ccc(OC)c(OC)c1,.,.,9.2µM*,12µM*,-12%,.
CCc1nn(CC(=O)N2CCN(c3cccc(C)c3)C(C)C2)c(=O)c2cc3sccc3n12 (stereo not drawn),.,.,23µM*,21µM*,-2%,.
COc1cccc(C(C(=O)NC2CCCC2)N2CCN(c3ncccc3C#N)CC2)c1OC (stereo not drawn),-1,-12,16µM*,?,.,5
Cc1ccc(C(=O)NC(=S)c2c(C)cc3ccccn23)cc1,-76*,-12,?,?,.,-22
COc1ccc(C(=O)NCC(=O)N2CC=C(c3ccccc3)CC2)cc1OC,5,7,26µM*,?,-3%[56.1 µM],-13
O=C(NCc1ccco1)C1CCN(C(=O)c2ccc(Cl)cc2)CC1,3,-7,-26%,-11%,1%,.
CCC1=C(CC2NCCc3ccccc32)CC2c3cc(OC)c(OC)cc3CCN2C1 (stereo not drawn),3,-92*,1.6µM*,1.2µM*,.,-22
COc1cccc(CN2CCN(Cc3[nH]c4ccccc4c3C)CC2CCO)c1 (stereo not drawn),-9,-78*,?,?,-2%,-9
CC(C)Oc1cc(F)ccc1-c1cc(C(=O)Nc2ccccc2)[nH]n1,-1,-3,23µM*,?,.,2
COc1ccc2c(C#N)c3ccccn3c2c1,37,-9,23µM*,?,.,.
CC(C)(C)NC(=O)c1ccc2c(c1)C1C3CCC(C3)C1C(c1ccccc1)N2 (stereo not drawn),-23,?,12µM*,13µM*,3%,-19
CSc1ccccc1NC(=O)c1ccc([N+](=O)[O-])cc1,-24,4,?,?,-3%,-14
CCOc1nc(-c2ccccc2)ccc1-c1noc(-c2ccc(OC)c(OC)c2)n1,-2,-7,-8%,?,.,-2
CCOC(=O)/C=C1\SCC(=O)N1CC(=O)c1ccc[nH]1,-3,-6,7%,-1%,-10%,3
N#C/C(=C\c1ccc(O)cc1)C(=O)NCc1cccc(Cl)c1,-12,-16,-4%,-7%,.,-1
Cc1ccccc1OCC(=O)NNC(=O)C1CCN(c2ncnc3sc(C)c(C)c23)CC1,-30,7,26µM*,23µM*,.,-10
Cc1ccc(-c2nn(C)c(=O)c3ccccc23)cc1CNC(=O)Cn1nc(-c2ccccc2)c2ccccc2c1=O,.,.,.,.,-2%,.
COc1ccc(C(C)=O)cc1CN1C(=O)C(C)ON=C1c1cccc(C(F)(F)F)c1 (stereo not drawn),-1,-22,16µM*,?,.,1
Cc1ccc(C)c(NC(=O)CSc2cccc3cccnc23)c1,-12,3,-6%,2%,1%,0
COc1ccc(NC(=O)Cn2c(SCc3ccc(C)cc3)nc3cccnc32)c(OC)c1,.,.,?,15µM*,2%,.
COc1cc2cncc(Cc3ccc(Cl)cc3)c2cc1OC,-1,-11,18µM*,15µM*,2%,-5
CN(CC(=O)N1CCN(Cc2ccccc2)CC1)S(=O)(=O)c1ccc(F)cc1,3,-5,-22%,-18%,1%,5
SMILES,Six1-Eya2 inh,IL-1B inflam inh,TDP1 cell noCPT,TDP1 cell CPT,TDP1 block,CtBP-E1A blk
Cc1cc(Br)cn2c(Cc3ccsc3)c(-c3ccc(F)cc3)nc12,-2,74,15µM*,-24%,.,2
Cc1ccc2nc(N/N=C\c3ccc([N+](=O)[O-])o3)nc(-c3ccccc3)c2c1,-16,-59*,?,23µM*,0%,0
COc1ccc(-c2cc(C(=O)NNC(=O)c3csc(N4CCOCC4)n3)c3ccccc3n2)cc1OC,?,-16,16µM*,21µM*,3%[0.505 µM],-16
COc1ccc(/C=N/NC(=O)c2nc(Cl)c(Cl)c(N)c2Cl)cc1COc1ccc(F)cc1F,-7,61,?,?,1%,0
Cc1ccc(Cc2c(-c3ccc(Br)cc3)nc3ccc(Cl)cn23)cc1,-12,23,?,?,.,-4
Cc1ccc(C(=O)Nc2ccc3c(c2)OCO3)cc1,-5,-19,-29%,?,3%,-16
CCOC(=O)/C(C#N)=C1/C=CN(C)C(C)=N1,-3,16,5%,-7%,5%,14
Nc1ccc(Br)c2cccnc12,9,-14,?,?,5%,22
CC(C)N(Cc1ccccc1)C(=O)CN1C(=O)NC2(CCOc3ccccc32)C1=O (stereo not drawn),0,-17,-4%,-24%,2%,0
CCC(c1nnc(SCC(=O)Nc2ccc(C(C)=O)cc2)n1C1CCCCC1)N(C)C (stereo not drawn),-2,24,-17%,25%,1%,6
Cc1cccc2c1-c1sc(C(=O)N(C)c3cccc(Cl)c3)cc1CO2,.,.,?,16µM*,?,.
N#Cc1ccc(CN2CC3(CCN(C(=O)c4cnccn4)CC3)C2)cc1,.,.,0%,-1%,.,.
COc1cccc(/C=C/c2nc(C#N)c(N(C)Cc3ccccc3)o2)c1,.,.,23µM*,?,-5%,.
Cc1ccc(C)c(S(=O)(=O)N2CCN(CC(=O)NC(=O)NCc3ccccc3)CC2)c1,-1,-12,?,-7%,8%,0
CN(C(=O)c1ccc(NC(=O)Cc2cccc(NC(=O)C3CCCN(C(=O)C4CCCCC4)C3)c2)cc1)C1CCCC1 (stereo not drawn),-2,13,?,21µM*,5%,2
Cc1ccc(C)c(NC(=O)C(=O)NCCc2c[nH]c3ccccc23)c1,-5,-22,?,-29%,3%,5
Cc1ccc(NS(=O)(=O)c2c(C)[nH]c(=O)[nH]c2=O)c(C)c1,5,2,2%,0%,5%,7
CCC(=O)C1=C(c2ccc(C)cc2)N(C(=O)CC)n2c(nnc2C2CCCCC2)S1,.,.,26µM*,?,0%,.
CC1(c2ccccc2)NC(=O)N(CC(=O)Nc2ccccc2C(=O)NC2CC2)C1=O (stereo not drawn),4,20,-4%,-18%,0%,4
CCCCn1c(SCc2nc(N)nc(Nc3ccccc3C)n2)nc2ccccc2c1=O,0,-28,18µM*,?,4%,5
